Source: PubChem BioAssay (NCATS)
Results filed as inconclusive are left out. Calls of active or inactive are those of the source. Unless noted, calls follow the shape of the full dose curve.

What was measured:
[1] = target: Estrogen receptor (Homo sapiens) (UniProt P03372); experiment: qHTS assay for small molecule antagonists of estrogen receptor alpha signaling (AID 588513; active = well fitted curve in the direction sought with a large enough effect in the signal ratio, with a control signal flat, not every such curve was filed as active; the % refers to the signal ratio; also: % is scaled to controls: 0 for no effect and ±100 for the full control effect)
Chain of Estrogen receptor (Homo sapiens) (P03372 whole entry, looked up): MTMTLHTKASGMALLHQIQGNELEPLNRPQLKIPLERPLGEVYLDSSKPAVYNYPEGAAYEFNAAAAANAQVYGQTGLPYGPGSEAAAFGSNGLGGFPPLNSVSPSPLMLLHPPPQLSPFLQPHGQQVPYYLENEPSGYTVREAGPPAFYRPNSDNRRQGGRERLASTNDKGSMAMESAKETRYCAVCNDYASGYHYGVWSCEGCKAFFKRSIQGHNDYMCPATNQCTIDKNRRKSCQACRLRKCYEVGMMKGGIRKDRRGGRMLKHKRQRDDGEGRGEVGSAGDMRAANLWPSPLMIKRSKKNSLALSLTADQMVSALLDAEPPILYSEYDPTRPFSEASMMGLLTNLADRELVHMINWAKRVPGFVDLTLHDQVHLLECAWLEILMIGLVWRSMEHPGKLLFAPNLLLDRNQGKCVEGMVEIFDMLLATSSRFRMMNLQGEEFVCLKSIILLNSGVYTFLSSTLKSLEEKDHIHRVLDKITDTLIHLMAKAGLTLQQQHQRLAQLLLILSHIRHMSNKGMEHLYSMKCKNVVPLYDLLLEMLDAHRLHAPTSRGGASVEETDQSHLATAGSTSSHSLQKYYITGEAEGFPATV
Procedure, shortened: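 Beta-lactamase reporter, antagonist mode, HEK 293 GripTite cells; 0.5nM E2 stimulus, 18 h, 37 C; CCF4 dye 2 h RT; fluorescence. IC50 and efficacy from Hill fits, normalized to E2 and DMSO.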

[2] = target: Estrogen receptor (Homo sapiens) (UniProt P03372); experiment: qHTS assay for small molecule agonists of estrogen receptor alpha signaling (AID 588514);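 also: 0% = vehicle only and 100% = reference agonist; nearly all actives have a fitted effect of over 70% in size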
Procedure, shortened: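 Efficacy is expressed against 20 nM 17-beta-estradiol (100%) and DMSO basal (0%); EC50 from Hill equation. Assay: beta-lactamase reporter in ER-alpha-UAS-bla HEK 293 cells, 18 h compound incubation, CCF4 detection.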

[3] = target: Bile acid receptor (Homo sapiens) (UniProt Q96RI1); experiment: qHTS assay for small molecule antagonists of farnesoid X receptor signaling (AID 588526); also: % is scaled to controls: 0 for no effect and ±100 for the full control effect
Chain of Bile acid receptor (Homo sapiens) (Q96RI1 whole entry, looked up): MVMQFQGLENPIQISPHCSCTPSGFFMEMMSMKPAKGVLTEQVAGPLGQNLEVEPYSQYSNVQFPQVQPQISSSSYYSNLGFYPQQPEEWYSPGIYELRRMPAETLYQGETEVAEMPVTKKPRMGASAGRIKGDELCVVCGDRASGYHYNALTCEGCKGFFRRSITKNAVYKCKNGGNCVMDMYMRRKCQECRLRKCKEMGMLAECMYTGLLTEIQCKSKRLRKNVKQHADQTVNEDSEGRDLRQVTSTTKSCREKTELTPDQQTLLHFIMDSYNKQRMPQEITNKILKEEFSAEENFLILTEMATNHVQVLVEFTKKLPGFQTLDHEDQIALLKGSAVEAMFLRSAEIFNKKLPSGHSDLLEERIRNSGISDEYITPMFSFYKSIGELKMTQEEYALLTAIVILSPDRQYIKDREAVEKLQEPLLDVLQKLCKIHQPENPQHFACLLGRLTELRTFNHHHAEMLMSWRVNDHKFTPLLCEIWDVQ
Procedure, shortened: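 Concentration-response titrations were fitted to the Hill equation for half-maximal inhibition and maximal response, with data normalised to 50 uM chenodeoxycholic acid and DMSO control wells. Cells: FXR-UAS-bla HEK293T, dialyzed FBS.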

[4] = target: Bile acid receptor (Homo sapiens) (UniProt Q96RI1); experiment: qHTS assay for small molecule agonists of farnesoid X receptor signaling (AID 588527); details: HEK293T FXR-UAS-bla, beta-lactamase ratio, 16 h; activation: stronger effect = higher value;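 also: series mostly up to about 77 µM; 0% = vehicle basal and 100% = reference agonist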
Procedure, shortened: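 Read-out: beta-lactamase reporter fluorescence with CCF4 substrate in GeneBLAzer FXR-UAS-bla HEK293T cells, after 16 h compound exposure at 37 C. Response scaled between DMSO basal (0%) and chenodeoxycholic acid at 100 uM (100%).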

[5] = target: Glucocorticoid receptor (Homo sapiens) (UniProt P04150); experiment: qHTS assay for small molecule agonists of glucocorticoid receptor signaling (AID 588532; active = well fitted curve in the direction sought with a large enough effect in the signal ratio, with a control signal flat; the % refers to the signal ratio;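 also: 100% = dexamethasone at 0.1 µM and 0% = DMSO only wells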); details: HeLa MMTV-bla, beta-lactamase ratio, agonist, 18 h; activation: stronger effect = higher value, percent of dexamethasone control, DMSO zero
Chain of Glucocorticoid receptor (Homo sapiens) (P04150 whole entry, looked up): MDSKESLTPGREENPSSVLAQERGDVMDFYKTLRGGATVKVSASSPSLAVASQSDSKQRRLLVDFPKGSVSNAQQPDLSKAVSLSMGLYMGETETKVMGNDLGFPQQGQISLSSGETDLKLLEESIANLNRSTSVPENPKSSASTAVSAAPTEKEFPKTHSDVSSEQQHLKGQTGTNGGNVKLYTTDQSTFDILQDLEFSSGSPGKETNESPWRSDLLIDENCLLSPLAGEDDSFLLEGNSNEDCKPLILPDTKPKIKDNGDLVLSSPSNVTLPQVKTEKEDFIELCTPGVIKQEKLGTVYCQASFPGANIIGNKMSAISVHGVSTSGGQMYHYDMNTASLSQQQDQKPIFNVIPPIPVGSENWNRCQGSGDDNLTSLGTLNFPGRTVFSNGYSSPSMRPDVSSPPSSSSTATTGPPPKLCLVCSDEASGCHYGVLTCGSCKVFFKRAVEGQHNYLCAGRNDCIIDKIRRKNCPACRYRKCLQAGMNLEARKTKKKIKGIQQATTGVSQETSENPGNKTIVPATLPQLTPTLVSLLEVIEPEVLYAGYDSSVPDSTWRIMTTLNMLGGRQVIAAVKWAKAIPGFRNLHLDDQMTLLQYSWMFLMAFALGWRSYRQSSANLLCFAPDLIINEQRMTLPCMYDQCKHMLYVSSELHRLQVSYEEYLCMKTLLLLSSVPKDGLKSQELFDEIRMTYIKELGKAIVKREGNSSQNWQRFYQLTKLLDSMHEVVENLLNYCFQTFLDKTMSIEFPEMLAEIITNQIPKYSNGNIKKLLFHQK
Procedure, shortened: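 Titration series, up to 92 uM, applied to GRE-bla HeLa cells for 18 h at 37 C. Detection by CCF4 FRET substrate after 2 h at RT.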

[6] = target: Glucocorticoid receptor (Homo sapiens) (UniProt P04150); experiment: qHTS assay for small molecule antagonists of glucocorticoid receptor signaling (AID 588533; active = well fitted inhibition curve with a large enough effect in the signal ratio, with a control signal flat, not every such curve was filed as active; the % refers to the signal ratio;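 also: cells stimulated with 2 nM dexamethasone as agonist; % is scaled to controls: 0 for no effect and ±100 for the full control effect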)
Procedure, shortened: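 Antagonist-mode qHTS: compound titrations added to GRE-bla HeLa cells, then dexamethasone 2 nM final; 18 h, 37 C. CCF4 FRET fluorescence normalized to dexamethasone and DMSO; IC50 from Hill fit.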

[7] = target: Peroxisome proliferator-activated receptor delta (Homo sapiens) (UniProt Q03181); experiment: qHTS assay for small molecule agonists of peroxisome proliferator-activated receptor delta signaling (AID 588534);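 also: 0% = DMSO basal wells and 100% = positive control agonist at 10 µM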
Chain of Peroxisome proliferator-activated receptor delta (Homo sapiens) (Q03181 whole entry, looked up): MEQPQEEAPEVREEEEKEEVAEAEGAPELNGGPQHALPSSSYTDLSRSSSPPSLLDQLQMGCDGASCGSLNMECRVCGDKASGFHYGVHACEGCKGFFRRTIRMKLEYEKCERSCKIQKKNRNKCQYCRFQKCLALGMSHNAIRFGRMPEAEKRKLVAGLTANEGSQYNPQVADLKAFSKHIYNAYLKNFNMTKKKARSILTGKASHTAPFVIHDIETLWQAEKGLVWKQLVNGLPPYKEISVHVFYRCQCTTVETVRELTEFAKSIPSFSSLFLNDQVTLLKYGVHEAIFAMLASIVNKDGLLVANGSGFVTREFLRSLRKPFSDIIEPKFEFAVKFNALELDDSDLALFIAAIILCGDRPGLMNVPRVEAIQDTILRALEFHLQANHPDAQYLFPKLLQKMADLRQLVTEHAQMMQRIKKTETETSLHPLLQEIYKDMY
Procedure, shortened: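 Agonist-mode qHTS; reporter cells, 5 hrs 37 C pre-incubation; compound titration, 18 hrs 37 C; CCF4 dye, 2 hrs RT; fluorescence read. EC50/efficacy via Hill fit.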

[8] = qHTS assay for small molecule antagonists of peroxisome proliferator-activated receptor delta signaling (AID 588535; active = well fitted inhibition curve with a large enough effect in the signal ratio, with a control signal flat, not every such curve was filed as active; the % refers to the signal ratio;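 as to max response: cells co-treated with a PPAR-delta agonist as stimulator during compound exposure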); details: HEK293T PPARd-UAS-bla, beta-lactamase FRET ratio, 18 h; 460 nm channel
Procedure, shortened: (§1)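 Inhibition of PPAR-delta response element-driven beta-lactamase expression is measured in HEK293T cells exposed to a compound titration series for 18 hrs at 37 C. Half-maximal inhibition comes from Hill equation fitting.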

[9] = target: Peroxisome proliferator-activated receptor delta (Homo sapiens) (UniProt Q03181); experiment: as above
Procedure, shortened: as §1

[10] = target: Peroxisome proliferator-activated receptor gamma (Homo sapiens) (UniProt P37231); experiment: qHTS assay for small molecule agonists of peroxisome proliferator-activated receptor gamma signaling (AID 588536; active = well fitted curve in the direction sought with a large enough effect in the signal ratio, with a control signal flat, not every such curve was filed as active; the % refers to the signal ratio;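 also: 0% = DMSO basal wells and 100% = rosiglitazone at 2 µM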)
Chain of Peroxisome proliferator-activated receptor gamma (Homo sapiens) (P37231 whole entry, looked up): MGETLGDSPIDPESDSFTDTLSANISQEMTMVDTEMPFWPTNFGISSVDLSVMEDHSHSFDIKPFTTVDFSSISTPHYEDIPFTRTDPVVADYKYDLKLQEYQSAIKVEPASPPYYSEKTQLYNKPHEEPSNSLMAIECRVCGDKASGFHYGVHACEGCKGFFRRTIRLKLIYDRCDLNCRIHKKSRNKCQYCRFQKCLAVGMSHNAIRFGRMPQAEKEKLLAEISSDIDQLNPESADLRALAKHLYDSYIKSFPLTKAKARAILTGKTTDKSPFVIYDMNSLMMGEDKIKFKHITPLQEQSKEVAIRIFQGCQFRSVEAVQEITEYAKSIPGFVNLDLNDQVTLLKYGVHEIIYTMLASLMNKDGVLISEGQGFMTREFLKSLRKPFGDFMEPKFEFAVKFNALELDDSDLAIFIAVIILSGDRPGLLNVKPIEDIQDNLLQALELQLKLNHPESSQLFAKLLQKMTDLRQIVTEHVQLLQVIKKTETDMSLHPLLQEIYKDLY
Procedure, shortened: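 Beta-lactamase reporter read-out: CCF4 fluorescence (ex 405, em 460/530 nm) after 2 h at RT. HEK293 GeneBLAzer cells were treated for 16 h at 37 C. Hill fits gave EC50 and efficacy versus 2 uM rosiglitazone (100%) and DMSO (0%).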

[11] = target: Peroxisome proliferator-activated receptor gamma (Homo sapiens) (UniProt P37231); experiment: qHTS assay for small molecule antagonists of peroxisome proliferator-activated receptor gamma signaling (AID 588537; active = well fitted inhibition curve with a large enough effect in the signal ratio, with a control signal flat, not every such curve was filed as active; the % refers to the signal ratio;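 also: reporter cells co-stimulated with 50 nM rosiglitazone agonist during compound treatment; % of control where 0% means no effect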)
Procedure, shortened: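 Compounds are tested as concentration series for inhibition of rosiglitazone-driven (50 nM) reporter expression in GeneBLAzer PPAR-gamma-UAS-bla HEK293 cells. After 16 h at 37 C, CCF4 substrate is added for 2 h at room temperature and blue/green fluorescence is measured.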

[12] = target: Vitamin D3 receptor (Homo sapiens) (UniProt P11473); experiment: qHTS assay for small molecule antagonists of vitamin D receptor signaling (AID 588541);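 also: receptor activated by calcitriol during compound treatment; series mostly up to about 77 µM; % is scaled to controls: 0 for no effect and ±100 for the full control effect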
Chain of Vitamin D3 receptor (Homo sapiens) (P11473 whole entry, looked up): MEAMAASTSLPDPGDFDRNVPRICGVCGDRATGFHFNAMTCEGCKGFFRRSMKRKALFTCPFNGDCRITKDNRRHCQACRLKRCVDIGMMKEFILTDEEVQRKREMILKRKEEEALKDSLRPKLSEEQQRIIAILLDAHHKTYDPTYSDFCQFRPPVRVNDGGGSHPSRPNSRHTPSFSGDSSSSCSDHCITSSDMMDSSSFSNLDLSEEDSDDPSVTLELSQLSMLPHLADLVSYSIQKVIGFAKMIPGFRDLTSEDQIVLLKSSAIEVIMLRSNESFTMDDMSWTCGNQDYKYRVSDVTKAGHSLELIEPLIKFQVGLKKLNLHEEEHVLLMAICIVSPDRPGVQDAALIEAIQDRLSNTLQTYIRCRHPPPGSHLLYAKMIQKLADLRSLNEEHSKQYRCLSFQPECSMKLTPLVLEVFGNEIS
Procedure, shortened: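 VDR-UAS-bla HEK293T cells (2000/well, 2% charcoal-stripped FBS) were treated with titrated compounds plus 1-alpha,25-dihydroxyvitamin D3 (50 nM or 3 nM final) for 16 h at 37 C. CCF4 beta-lactamase fluorescence was read; Hill fits gave IC50.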

[13] = target: Vitamin D3 receptor (Homo sapiens) (UniProt P11473); experiment: qHTS assay for small molecule agonists of vitamin D receptor signaling (AID 588543);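 also: 0% = DMSO basal and 100% = reference agonist control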
Procedure, shortened: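 β-lactamase reporter, VDR-UAS-bla HEK293T, agonist mode. Cells plated 5 h at 37 °C, compound titration 16 h at 37 °C, CCF4 dye 2 h RT, ratio 460/530 nm. Hill fit → EC50, efficacy vs 50 nM 1α,25-(OH)2D3.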

[14] = qHTS assay for small molecule agonists of retinoid X receptor alpha signaling (AID 588544); details: HEK293T RXRa-UAS-bla, beta-lactamase reporter, 18 h; 530 nm emission;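 as to activation: 0% = DMSO basal wells and 100% = reference agonist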
[15] = target: Retinoic acid receptor RXR-alpha (Homo sapiens) (UniProt P19793); experiment: as above
Chain of Retinoic acid receptor RXR-alpha (Homo sapiens) (P19793 whole entry, looked up): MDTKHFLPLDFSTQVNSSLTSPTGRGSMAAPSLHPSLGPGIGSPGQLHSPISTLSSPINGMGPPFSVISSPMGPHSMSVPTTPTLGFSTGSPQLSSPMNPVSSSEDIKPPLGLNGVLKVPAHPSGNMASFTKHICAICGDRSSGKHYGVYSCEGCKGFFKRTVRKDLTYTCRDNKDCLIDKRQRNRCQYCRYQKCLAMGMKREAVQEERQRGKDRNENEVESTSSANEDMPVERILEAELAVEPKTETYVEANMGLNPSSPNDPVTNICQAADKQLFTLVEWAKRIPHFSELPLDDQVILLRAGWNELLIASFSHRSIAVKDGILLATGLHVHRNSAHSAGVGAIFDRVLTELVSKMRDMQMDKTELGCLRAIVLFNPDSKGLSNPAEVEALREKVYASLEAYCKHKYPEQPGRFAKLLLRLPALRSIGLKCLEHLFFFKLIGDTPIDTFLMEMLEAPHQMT

[16] = qHTS assay for small molecule antagonists of retinoid X receptor alpha signaling (AID 588546; active = well fitted inhibition curve with a large enough effect in the signal ratio, with a control signal flat, not every such curve was filed as active; the % refers to the signal ratio); details: HEK293T RXRa-UAS-bla, beta-lactamase ratio, antagonist mode; measured here: W530 green channel, cytotoxicity proxy
Procedure, shortened: (§2)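 Beta-lactamase reporter inhibition, read as CCF4 fluorescence ratio (ex 405, em 460/530 nm) after 2 h at RT. HEK293T UAS-bla cells, 2500/well, were stimulated with 9-cis-RA at 500 or 100 nM final alongside test compound for 18 h at 37 C.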

[17] = target: Retinoic acid receptor RXR-alpha (Homo sapiens) (UniProt P19793); experiment: as above; details: HEK293T RXRa-UAS-bla, beta-lactamase ratio, antagonist mode
Procedure, shortened: as §2

[18] = target: Thyroid hormone receptor beta (Homo sapiens) (UniProt P10828); experiment: qHTS assay for small molecule antagonists of thyroid hormone receptor beta signaling (AID 588547; active = well fitted inhibition curve with a large enough effect in the signal ratio, with a control signal flat, not every such curve was filed as active; the % refers to the signal ratio); details: TR-UAS-bla HEK293, beta-lactamase ratio, antagonist mode, 18 h
Chain of Thyroid hormone receptor beta (Homo sapiens) (P10828 whole entry, looked up): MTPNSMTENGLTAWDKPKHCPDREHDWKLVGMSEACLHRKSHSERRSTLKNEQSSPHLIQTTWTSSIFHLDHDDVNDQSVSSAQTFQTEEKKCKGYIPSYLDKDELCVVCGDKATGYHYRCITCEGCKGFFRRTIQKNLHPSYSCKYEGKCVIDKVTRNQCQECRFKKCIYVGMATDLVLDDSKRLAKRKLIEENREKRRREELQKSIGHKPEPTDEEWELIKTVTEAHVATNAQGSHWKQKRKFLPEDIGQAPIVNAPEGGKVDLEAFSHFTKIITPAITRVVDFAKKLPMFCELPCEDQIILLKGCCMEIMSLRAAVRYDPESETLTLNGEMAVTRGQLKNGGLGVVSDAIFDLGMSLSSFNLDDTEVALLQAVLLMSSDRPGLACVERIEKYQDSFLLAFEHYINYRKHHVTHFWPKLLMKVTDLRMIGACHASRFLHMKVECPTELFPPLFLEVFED
Procedure, shortened: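 TR-UAS-bla GripTite HEK293 cells in 2% charcoal/dextran FBS medium were preincubated 4 h at 37 C, given compound (0.59 nM to 92 uM) plus 0.4 nM T3 (final) for 18 h, then CCF4 for 2 h at RT; Hill fit gave IC50.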

[19] = qHTS assay for small molecule agonists of the antioxidant response element (ARE) signaling pathway (AID 651741; active = well fitted activation curve with a large enough effect in the signal ratio; the % refers to the signal ratio; also: potency is read from the fitted curve at half-maximal effect)
Procedure, shortened: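 Reporter: beta-lactamase under ARE, stably in HepG2. Exposure: 16 h, 37 C, compounds delivered in DMSO by pin tool after 5 h cell preincubation. Readout: FRET substrate fluorescence after 2 h at RT.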

[20] = qHTS assay for small molecule activators of the p53 signaling pathway (AID 651743; active = well fitted activation curve with a large enough effect in the signal ratio, not every such curve was filed as active; the % refers to the signal ratio; also: series mostly up to about 92 µM; % of control where 0% means no effect); details: HCT-116 p53RE-bla, beta-lactamase FRET ratio, 16 h; activation: stronger effect = higher value
Procedure, shortened: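 Agonist-mode quantitative HTS in HCT-116 cells carrying a p53-response-element beta-lactamase reporter; 16 h compound treatment at 37 C, then FRET substrate loading for 2 h at room temperature and fluorescence read.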

[21] = qHTS assay for small molecule activators of the nuclear factor-kappa B (NF-kB) signaling pathway (AID 651749; active = well fitted activation curve with a large enough effect in the signal ratio; the % refers to the signal ratio; also: series mostly up to about 77 µM; % of control where 0% means no effect); details: NF-kB-bla ME-180 cells, beta-lactamase FRET ratio, 16 h; activation: stronger effect = higher value
Procedure, shortened: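 Human ME-180 cervical cells with an NF-kB-bla construct; compounds added via 23 nL pin transfer, DMSO as vehicle; incubation 16 hr. Reporter activity measured by FRET disruption.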

[22] = qHTS assay for environmental chemicals that activate the Aryl hydrocarbon Receptor (AhR) signaling pathway (AID 651777; active = well fitted curve in the direction sought with a large enough effect; an effect the other way counts as inactive or inconclusive; also: % of control where 0% means no effect; nearly all actives have a fitted effect of over 15% in size); details: 1A2-DRE human hepatoma cells, luciferase, 24 h; activation: stronger effect = higher value
Procedure, shortened: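 Stable CYP1A2 promoter/DRE-luciferase human hepatoma line treated 24 hr; One-Glo luminescence, 30 min RT.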

[23] = target: Peroxisome proliferator-activated receptor alpha (Homo sapiens) (UniProt Q07869); experiment: qHTS assay for small molecule agonists of the peroxisome proliferator-activated receptor alpha (PPARalpha) signaling pathway (AID 651778; active = well fitted curve in the direction sought with a large enough effect; an effect the other way counts as inactive or inconclusive; also: % of control where 0% means no effect); details: PathHunter PPARalpha complementation, chemiluminescence, 6 h; max response: stronger effect = higher value
Procedure, shortened: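 Cells plated at 2,000/well and held overnight at 37 C, 5% CO2, then compound added by pin tool for 6 hr; after PathHunter detection reagent and 60 min at room temperature, chemiluminescence from enzyme complementation was read.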

[24] = qHTS assay for small molecule agonists of the antioxidant response element (ARE) signaling pathway measured by Nrf2-dependant transcriptional activity (AID 720636; active = well fitted curve in the direction sought with a large enough effect in the repeat runs; an effect the other way counts as inactive or inconclusive;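 also: HepG2 cells with an ARE-driven luciferase reporter; % of control where 0% means no effect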)
Procedure, shortened: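 Reporter gene assay, HepG2 ARE-luc: 16 hr compound, 37 C, 5% CO2; read-out luciferase luminescence.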

[25] = qHTS assay for small molecule agonists of the antioxidant response element (ARE) signaling pathway measured by Nrf2-dependant transcriptional activity - cell viability counter screen (AID 720653; active = well fitted curve in the direction sought with a large enough effect in the repeat runs; an effect the other way counts as inactive or inconclusive; also: % is scaled to controls: 0 for no effect and ±100 for the full control effect); details: ARE-bla HepG2 viability, CellTiter-Glo ATP luminescence, 16 h; max response: stronger effect = lower value
Procedure, shortened: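 ARE-bla HepG2 cells (2,000/well) rested 5 hrs at 37C/5% CO2, then exposed to compounds in DMSO for 16 hrs. Viability was read in the same wells as intracellular ATP by luminescence, 30 min at room temperature after reagent addition.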

[26] = qHTS assay for cell viability of HEK293 cells (AID 743288; active = well fitted curve in the direction sought with a large enough effect; an effect the other way counts as inactive or inconclusive; also: % is scaled to controls: 0 for no effect and ±100 for the full control effect; nearly all actives have a fitted effect of over 50% in size); details: ATP luminescence (CellTiter-Glo), 18 h; max response: stronger effect = lower value
Procedure, shortened: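 ATP luminescence (CellTiter-Glo) reports metabolically competent cell number after parental HEK293 cells, 2,000/well, were treated with DMSO-dissolved compounds for 18 h at 37 C; reagent incubation 30 min, room temperature.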

[27] = qHTS assay for cell viability of the p53RE-bla HCT-116 cell line (AID 743292; active = well fitted curve in the direction sought with a large enough effect; an effect the other way counts as inactive or inconclusive; also: % is scaled to controls: 0 for no effect and ±100 for the full control effect; nearly all actives have a fitted effect of over 55% in size)
Procedure, shortened: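 Readout: CellTiter-Glo luminescence after 30 min RT. Treatment: compounds in DMSO, 16 h, 37 C. Cells: CellSensor p53RE-bla HCT-116, 4,000/well, preincubated 5 h.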

[28] = target: Nuclear receptor subfamily 1 group I member 2 (Rattus norvegicus) (UniProt Q9R1A7); experiment: qHTS assay for small molecule activators of the rat pregnane X receptor (rPXR) signaling pathway (AID 651751; call rule not given here; also: 0% is about no effect); details: rPXR reporter cells, luciferase (One-Glo), 24 h
Chain of Nuclear receptor subfamily 1 group I member 2 (Rattus norvegicus) (Q9R1A7 whole entry, looked up): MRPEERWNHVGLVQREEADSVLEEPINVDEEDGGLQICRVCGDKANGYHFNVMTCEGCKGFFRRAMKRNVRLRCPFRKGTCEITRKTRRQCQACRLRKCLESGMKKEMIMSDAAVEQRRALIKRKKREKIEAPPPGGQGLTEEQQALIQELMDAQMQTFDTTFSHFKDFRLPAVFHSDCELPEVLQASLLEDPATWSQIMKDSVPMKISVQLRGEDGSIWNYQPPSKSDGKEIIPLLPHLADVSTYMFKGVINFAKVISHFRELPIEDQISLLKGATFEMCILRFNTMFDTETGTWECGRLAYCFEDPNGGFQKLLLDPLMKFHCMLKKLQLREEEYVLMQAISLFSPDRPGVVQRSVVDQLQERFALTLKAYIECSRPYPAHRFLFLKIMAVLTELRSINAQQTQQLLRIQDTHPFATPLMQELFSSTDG

[29] = qHTS assay for small molecule activators of the human pregnane X receptor (PXR) signaling pathway (AID 720659; call rule not given here; also: 0% is about no effect)

For CNC(=O)Oc1ccc(N(C)C)c(C)c1, the Potency [1] was “inactive”, the Potency [2] was “inactive” and the Potency [3] was “inactive”. For the same compound, the activation [4] was 0.727% (inactive), the activation [5] was -10.5% (inactive) and the Potency [6] was “inactive”. The outcome [7] was “inactive”, the max response [8] was -23.4% and the Potency [9] was “inactive”. For the same compound, the Potency [10] was “inactive”, the Potency [11] was “inactive” and the Potency [12] was “inactive”. The outcome [13] was “inactive”, the max response [14] was -30.4% and the Potency [15] was “inactive”. For the same compound, the max response [16] was -12.9%, the max response [17] was 7.08% (inactive) and the activity change % (negative = inhibition) [18] was -0.485% (inactive). For the same compound, the Potency [19] was 54.5 µM (active), the activation [20] was 2.89% (inactive) and the activation [21] was -0.493% (inactive). For the same compound, the activation [22] was 3.59% (inactive), the max response [23] was -2.96% (inactive) and the Potency [24] was “inactive”. For the same compound, the max response [25] was 5.88% (inactive), the max response [26] was -1.07% (inactive) and the Potency [27] was “inactive”. The max response [28] was 2.85% (inactive) and the outcome [29] was “inactive”.
